Test results taken from PubChem BioAssay (EPA / NIEHS).
Calls of active or inactive are those of the source. The calls were made as follows: active = hit-call score of the fitted dose curve at least 0.9, where 1 is the maximum; inactive = score below 0.9.

What was measured:
Settings in all cases: mRNA level, 48 h; actives raise or lower the signal
[1] = read-out: Heat shock 70 kDa protein 1 (HSPA1A), gene 3303; assay: LTEA_HepaRG_HSPA1A: Life Technologies and Expression Analysis (LTEA) Assay for Heat shock 70 kDa protein 1 (HSPA1A) using HepaRG (AID 2283502)
Outline: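 Differentiated human HepaRG cells in serum-free induction medium were exposed in duplicate for 48 h to eight concentrations (top 100 uM, half-log steps, 0.5% DMSO). HSPA1A mRNA was quantified by qRT-PCR, normalized to ACTB, GAPDH and POLR2A, and fitted bidirectionally against DMSO.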

[2] = read-out: 3-Hydroxy-3-Methylglutaryl-CoA Synthase 2 (HMGCS2), HMGCS2 (gene 3158); assay: LTEA_HepaRG_HMGCS2: Life Technologies and Expression Analysis (LTEA) Assay for 3-Hydroxy-3-Methylglutaryl-CoA Synthase 2 (HMGCS2) using HepaRG (AID 2283504)
Outline: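 Readout is HMGCS2 transcript by qRT-PCR, housekeeping-normalised (ACTB/GAPDH/POLR2A) and fitted bidirectionally against 0.5% DMSO. Differentiated HepaRG cells received chemicals 48 h, duplicate wells, eight half-log concentrations topping at 100 uM.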

HGF (gene 3082) = assay: LTEA_HepaRG_HGF: Life Technologies and Expression Analysis (LTEA) Assay for Hepatocyte Growth Facto (HGF) using HepaRG (AID 2283505)
Outline: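 HGF transcript was quantified by TaqMan qRT-PCR against three housekeeping genes after 48 h treatment of HepaRG cells. Exposure ran in duplicate over eight half-log steps topping at 100 uM in 0.5% DMSO vehicle.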

[3] = read-out: Insulin Like Growth Factor 1 (IGF1), IGF1 (gene 3479); assay: LTEA_HepaRG_IGF1: Life Technologies and Expression Analysis (LTEA) Assay for Insulin Like Growth Factor 1 (IGF1) using HepaRG (AID 2283506)
Outline: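 Differentiated human HepaRG cells were dosed for 48 h in serum-free induction medium with 0.5% DMSO, eight half-log concentrations up to 100 uM, in duplicate. IGF1 mRNA was quantified by qRT-PCR normalized to ACTB, GAPDH, POLR2A; bidirectional fitting versus DMSO.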

[4] = read-out: Intercellular Adhesion Molecule 1 (ICAM1), ICAM1 (gene 3383); assay: LTEA_HepaRG_ICAM1: Life Technologies and Expression Analysis (LTEA) Assay for Intercellular Adhesion Molecule 1 (ICAM1) using HepaRG (AID 2283507)
Outline: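 ICAM1 transcript levels measured by qRT-PCR, normalized to three housekeeping genes (ACTB, GAPDH, POLR2A), after 48 h chemical exposure of HepaRG cells. Duplicate eight-point half-log series from 100 uM in 0.5% DMSO; gain or loss fitted against vehicle.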

[5] = read-out: Insulin-like growth factor-binding protein 1 (IGFBP1), IGFBP1 (gene 3484); assay: LTEA_HepaRG_IGFBP1: Life Technologies and Expression Analysis (LTEA) Assay for Insulin-like growth factor-binding protein 1 (IGFBP1) using HepaRG (AID 2283508)
Outline: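 Read-out is qRT-PCR transcript level normalized to three housekeeping genes, fitted in both directions against 0.5% DMSO. Differentiated HepaRG cells received eight half-log concentrations (top 100 uM) in duplicate for 48 h in serum-free induction medium.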

[6] = read-out: Interleukin 6 Receptor (IL6R), IL6R (gene 3570); assay: LTEA_HepaRG_IL6R: Life Technologies and Expression Analysis (LTEA) Assay for Interleukin 6 Receptor (IL6R) using HepaRG (AID 2283510)
Outline: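 Differentiated human HepaRG cells, plated 48 h then switched to serum-free induction medium, were dosed in duplicate for 48 h at eight half-log concentrations up to 100 uM in 0.5% DMSO. IL6R mRNA quantified by qRT-PCR, normalized to ACTB/GAPDH/POLR2A; bidirectional fit versus DMSO.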

[7] = read-out: Keratin 19 (KRT19), KRT19 (gene 3880); assay: LTEA_HepaRG_KRT19: Life Technologies and Expression Analysis (LTEA) Assay for Keratin 19 (KRT19) using HepaRG (AID 2283512)
Outline: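 KRT19 transcript measured by TaqMan qRT-PCR, referenced to three housekeeping genes, after HepaRG cells received test chemicals for 48 h. Eight half-log concentrations, top 100 uM, 0.5% DMSO vehicle; increases and decreases both fitted.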

[8] = read-out: JUN Transcription Factor, JUN (gene 3725); assay: LTEA_HepaRG_JUN: Life Technologies and Expression Analysis (LTEA) Assay for JUN Transcription Factor using HepaRG (AID 2283513)
Outline: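 Differentiated HepaRG cells were exposed to chemicals for 48 h in serum-free induction medium, 8 concentrations from 100 uM in half-log steps, 0.5% DMSO vehicle, in duplicate. JUN mRNA was quantified by TaqMan qRT-PCR, normalized to ACTB, GAPDH, POLR2A.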

[9] = read-out: Lipase C (LIPC), LIPC (gene 3990); assay: LTEA_HepaRG_LIPC: Life Technologies and Expression Analysis (LTEA) Assay for Lipase C (LIPC) using HepaRG (AID 2283514)
Outline: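 Read-out is LIPC transcript level by TaqMan qRT-PCR, normalized to three housekeeping genes, after 48 h chemical treatment of human HepaRG liver cells. Curves span eight concentrations topping at 100 uM; activity in either direction scored relative to 0.5% DMSO.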

[10] = read-out: Lipoprotein lipase (LPL), LPL (gene 4023); assay: LTEA_HepaRG_LPL: Life Technologies and Expression Analysis (LTEA) Assay for Lipoprotein lipase (LPL) using HepaRG (AID 2283515)
Outline: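 Read-out is LPL transcript level by qRT-PCR, normalized to three housekeeping genes and fitted bidirectionally against the DMSO control. Human HepaRG cells received chemicals for 48 h at up to 100 uM.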

[11] = read-out: matrix metalloproteinase-10 (MMP10), MMP10 (gene 4319); assay: LTEA_HepaRG_MMP10: Life Technologies and Expression Analysis (LTEA) Assay for matrix metalloproteinase-10 (MMP10) using HepaRG (AID 2283517)
Outline: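 Gain or loss of MMP10 mRNA is fitted relative to the 0.5% DMSO vehicle. The human hepatic line HepaRG receives a 48-hour serum-free exposure, in duplicate, with a maximum concentration of 100 uM.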

MYC, MYC (gene 4609) = assay: LTEA_HepaRG_MYC: Life Technologies and Expression Analysis (LTEA) Assay for MYC using HepaRG (AID 2283518)
Outline: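 MYC transcript changes, up or down relative to 0.5% DMSO, from TaqMan qRT-PCR normalized to three housekeeping genes. Human HepaRG cultures received chemicals for 48 h at eight half-log concentrations up to 100 uM, in duplicate.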

[12] = read-out: matrix metalloproteinase-3 (MMP3), MMP3 (gene 4314); assay: LTEA_HepaRG_MMP3: Life Technologies and Expression Analysis (LTEA) Assay for matrix metalloproteinase-3 (MMP3) using HepaRG (AID 2283519)
Outline: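 HepaRG, human; 48 h dosing, 8 conc. (max 100 uM, half-log), duplicate, 0.5% DMSO. Readout: MMP3 transcript by Fluidigm TaqMan qRT-PCR, ACTB/GAPDH/POLR2A-normalised. Gain or loss fitted vs DMSO.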

[13] = read-out: Paternally Expressed 10 (PEG10), PEG10 (gene 23089); assay: LTEA_HepaRG_PEG10: Life Technologies and Expression Analysis (LTEA) Assay for Paternally Expressed 10 (PEG10) using HepaRG (AID 2283520)
Outline: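 Differentiated HepaRG cells, plated 48 h then switched to serum-free induction medium, were exposed in duplicate for 48 h to eight half-log concentrations topping at 100 uM in 0.5% DMSO. PEG10 mRNA was quantified by TaqMan qRT-PCR, normalised to ACTB, GAPDH and POLR2A.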

[14] = read-out: Nuclear factor NF-kappa-B p105 subunit (Homo sapiens) (UniProt P19838); assay: LTEA_HepaRG_NFKB1: Life Technologies and Expression Analysis (LTEA) Assay for Nuclear Factor Kappa B Subunit 1 (NFKB1) using HepaRG (AID 2283521)
Outline: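 Differentiated human HepaRG cells in serum-free induction medium with 0.5% DMSO were exposed for 48 h to eight half-log concentrations, top 100 uM, in duplicate. NFKB1 mRNA measured by Fluidigm TaqMan qRT-PCR, normalised to ACTB, GAPDH and POLR2A; bidirectional fit versus DMSO.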

[15] = read-out: Potassium channel subfamily K member 1 (KCNK1), KCNK1 (gene 3775); assay: LTEA_HepaRG_KCNK1: Life Technologies and Expression Analysis (LTEA) Assay for Potassium channel subfamily K member 1 (KCNK1) using HepaRG (AID 2283511)
Outline: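 Gain or loss of KCNK1 mRNA is the read-out, quantified by qRT-PCR against three housekeeping genes after 48 h chemical treatment of human HepaRG liver cells. Concentrations ran from 100 uM downward in half-log steps, vehicle 0.5% DMSO.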

[16] = read-out: MicroRNA 122 (MIR122), gene 406906; assay: LTEA_HepaRG_MIR122: Life Technologies and Expression Analysis (LTEA) Assay for MicroRNA 122 (MIR122) using HepaRG (AID 2283516); also: the transcript read is the microRNA miR-122
Outline: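 Differentiated human HepaRG cells were exposed 48 h in serum-free induction medium to eight half-log concentrations (top 100 uM, 0.5% DMSO). Transcript level was measured by TaqMan qRT-PCR, normalized to ACTB, GAPDH and POLR2A, and fitted bidirectionally versus DMSO.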

Measured: AC50

Sequence of Nuclear factor NF-kappa-B p105 subunit (Homo sapiens) (P19838 whole entry, looked up): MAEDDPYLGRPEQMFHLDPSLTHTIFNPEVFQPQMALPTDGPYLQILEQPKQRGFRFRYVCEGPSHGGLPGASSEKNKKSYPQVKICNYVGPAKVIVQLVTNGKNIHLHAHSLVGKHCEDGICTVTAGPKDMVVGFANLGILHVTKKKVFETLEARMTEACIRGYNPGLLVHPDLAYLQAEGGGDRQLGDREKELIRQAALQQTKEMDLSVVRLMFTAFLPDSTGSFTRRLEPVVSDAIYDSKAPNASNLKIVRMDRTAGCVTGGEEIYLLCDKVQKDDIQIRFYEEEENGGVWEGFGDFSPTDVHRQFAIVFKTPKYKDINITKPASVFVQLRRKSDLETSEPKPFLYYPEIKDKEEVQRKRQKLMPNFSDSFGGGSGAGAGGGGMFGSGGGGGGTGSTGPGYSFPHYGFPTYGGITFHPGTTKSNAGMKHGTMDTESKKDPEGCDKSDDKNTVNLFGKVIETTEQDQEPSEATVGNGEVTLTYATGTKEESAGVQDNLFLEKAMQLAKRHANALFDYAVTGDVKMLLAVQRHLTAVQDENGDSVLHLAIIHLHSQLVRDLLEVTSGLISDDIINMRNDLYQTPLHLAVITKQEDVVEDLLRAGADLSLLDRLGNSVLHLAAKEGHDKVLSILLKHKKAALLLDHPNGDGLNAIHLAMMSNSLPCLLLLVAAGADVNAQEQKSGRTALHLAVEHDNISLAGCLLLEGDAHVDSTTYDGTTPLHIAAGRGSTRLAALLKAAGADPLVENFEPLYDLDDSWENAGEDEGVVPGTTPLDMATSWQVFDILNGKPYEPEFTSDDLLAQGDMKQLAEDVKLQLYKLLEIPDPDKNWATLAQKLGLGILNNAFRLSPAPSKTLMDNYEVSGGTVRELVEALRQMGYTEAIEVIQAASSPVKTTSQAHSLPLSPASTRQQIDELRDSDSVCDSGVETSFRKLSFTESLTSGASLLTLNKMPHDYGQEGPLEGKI

N#CC(Br)Br
not listed: [15] | [16]
inactive: all other assays above

Cc1ccc([N+](=O)[O-])cc1
active: [3] 17800 nM | [13] 11300 nM
not listed: [14] | [15] | [16]
inactive: all other assays above

Brc1ccc(Oc2ccccc2)cc1
not listed: [10] | [16]
inactive: all other assays above

[O-][Cl+]O
not listed: [16]
inactive: all other assays above

COc1cc(C=O)cc2c1[C@H](COC(N)=O)[C@]1(OC(C)=O)ON2C[C@H]2[C@@H]1N2C(C)=O
active: [2] 827 nM | [3] 500 nM | [4] 1310 nM | [5] 4860 nM | [6] 24700 nM | [7] 1490 nM | [8] 5000 nM | [11] 1580 nM | [12] 1440 nM
inactive: [1] | HGF (gene 3082) | [15] | [9] | [16] | MYC, MYC (gene 4609) | [13]
